The record followed here is PubChem BioAssay.

Several values for one entry are separate records, joined by “and”; a condition that tells them apart may be missing. Equal entries are not always repeated. For some assays here: Measured potencies and affinities stand elsewhere. More than one record can exist for a structure, and the calls need not agree. Activity calls are given as the source filed them. Unless noted, how the calls were made is not given here.

For orientation: inhibition means the change of the read-out against control, counted positive when it falls.

Test [1] in a line: antimalarial activity against Dd2 strain (AID 2302;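 active means growth inhibition above 50% at the single 2 µM test dose, taken to imply half-maximal potency below 2 µM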;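 further: 0% = DMSO untreated growth and 100% = chloroquine plus artemisinin killed control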). The conditions noted are these: P. falciparum Dd2 in RBCs, LDH growth readout, 72 h; at 2 µM; stronger effect = higher value.
Test [2] in a line: human hepatoma cell viability loss – ATP luminescence, cytotoxicity control for P. falciparum antimalarial project, primary screen (AID 2303;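 active means inhibition above 50%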;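 further: 0% = DMSO wells and 100% = digitonin-killed cells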). To be noted: HepG2 viability, 24-48 h, at 10 µM, stronger effect = higher value.
In test [3] the target is L-lactate dehydrogenase (Plasmodium falciparum (isolate CDC / Honduras)) (UniProt Q27743). In words: PfLDH activity inhibition – cell lysate, 3D7 strain, counter-screen for P. falciparum growth inhibition project (AID 2304).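 Further: 0% = vehicle and 100% = reference inhibitor.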 The conditions noted are these: P. falciparum 3D7 crude extract, LDH APAD/NBT absorbance; at 2 µM; stronger effect = higher value. On the technique in general: The purpose of a counterscreen is to sort out artefacts and off-target activity.

Test [4] is described as follows: inhibition of 3D7 malaria parasite growth – strain 3D7 (AID 2306).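 Further: 0% = DMSO wells and 100% = chloroquine plus artemisinin control wells.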 The conditions noted are these: P. falciparum 3D7 erythrocytic growth, LDH absorbance, 72 h; at 2 µM; stronger effect = higher value.
Test [5] has as its target Calcium-dependent protein kinase 1 (Plasmodium falciparum (isolate 3D7)) (UniProt P62344). In words: PfCDPK1 kinase inhibitors, biochemical, TCAMS library (AID 1159585; cut-off not given, nearly all actives have IC50 up to about 0.98 µM;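 further: inhibitors leave more ATP so luminescence rises with inhibition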). To be noted: recombinant PfCDPK1, Kinase-Glo ATP depletion luminescence. (In general: Kinase-Glo reads ATP consumption through a luciferase reaction.)
For test [6], the target named is Plasmodium falciparum protein kinase 6 (PK6, PF3D7_1337100) (UniProt Q8IDW1). In words: PfPK6 kinase inhibitors, biochemical, TCAMS library (AID 1159586). The conditions noted are these: recombinant PfPK6, Kinase-Glo ATP depletion luminescence.
In test [7] the target is Protein kinase 7 (PK7), Plasmodium falciparum 3D7 (PF3D7_0213400) (UniProt Q7YTF7). In words: inhibition of Plasmodium PK7 catalytic activity – biochemical, TCAMS antimalarial set, Kinase-Glo luminescence (AID 1159587). The conditions noted are these: recombinant PfPK7, Kinase-Glo ATP depletion luminescence.
The target of test [8] is Calcium-dependent protein kinase 4 (Plasmodium falciparum (isolate 3D7)) (UniProt Q8IBS5). The test can be described thus: PfCDPK4 kinase inhibitors, biochemical, TCAMS library (AID 1159588; cut-off not given, nearly all actives have IC50 up to about 0.91 µM). To be noted: recombinant PfCDPK4, Kinase-Glo ATP depletion luminescence.
Calcium-dependent protein kinase 4 (Plasmodium falciparum (isolate 3D7)), sequence (Q8IBS5 whole entry, looked up): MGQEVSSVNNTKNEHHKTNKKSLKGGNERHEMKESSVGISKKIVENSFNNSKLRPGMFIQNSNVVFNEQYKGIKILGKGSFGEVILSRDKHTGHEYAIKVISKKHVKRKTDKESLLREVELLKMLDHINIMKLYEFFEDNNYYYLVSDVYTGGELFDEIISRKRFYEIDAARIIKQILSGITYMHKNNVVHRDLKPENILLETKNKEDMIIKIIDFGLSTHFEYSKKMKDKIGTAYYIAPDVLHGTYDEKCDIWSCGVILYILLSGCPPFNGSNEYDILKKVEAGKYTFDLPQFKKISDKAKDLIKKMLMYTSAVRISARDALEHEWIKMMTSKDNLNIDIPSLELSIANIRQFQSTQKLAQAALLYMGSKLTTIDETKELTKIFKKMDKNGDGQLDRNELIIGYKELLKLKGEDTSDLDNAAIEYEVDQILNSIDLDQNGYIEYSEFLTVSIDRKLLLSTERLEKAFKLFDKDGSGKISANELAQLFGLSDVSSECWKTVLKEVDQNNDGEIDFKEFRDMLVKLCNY

Calcium-dependent protein kinase 1 (Plasmodium falciparum (isolate 3D7)), sequence (P62344 whole entry, looked up): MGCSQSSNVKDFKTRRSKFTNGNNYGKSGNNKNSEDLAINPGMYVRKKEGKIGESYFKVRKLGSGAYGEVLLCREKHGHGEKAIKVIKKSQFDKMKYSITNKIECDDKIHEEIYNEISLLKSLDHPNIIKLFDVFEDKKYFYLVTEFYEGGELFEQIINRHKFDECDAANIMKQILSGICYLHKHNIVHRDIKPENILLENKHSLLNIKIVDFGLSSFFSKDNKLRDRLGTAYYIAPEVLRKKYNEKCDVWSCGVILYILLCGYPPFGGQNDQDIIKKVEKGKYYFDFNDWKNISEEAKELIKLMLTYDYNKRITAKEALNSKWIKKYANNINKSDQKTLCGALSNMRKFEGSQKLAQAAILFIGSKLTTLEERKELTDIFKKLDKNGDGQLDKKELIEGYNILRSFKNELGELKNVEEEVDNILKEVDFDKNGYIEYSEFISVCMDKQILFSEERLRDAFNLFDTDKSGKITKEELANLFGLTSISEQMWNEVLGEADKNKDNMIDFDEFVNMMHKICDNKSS
L-lactate dehydrogenase (Plasmodium falciparum (isolate CDC / Honduras)), sequence (Q27743 whole entry, looked up): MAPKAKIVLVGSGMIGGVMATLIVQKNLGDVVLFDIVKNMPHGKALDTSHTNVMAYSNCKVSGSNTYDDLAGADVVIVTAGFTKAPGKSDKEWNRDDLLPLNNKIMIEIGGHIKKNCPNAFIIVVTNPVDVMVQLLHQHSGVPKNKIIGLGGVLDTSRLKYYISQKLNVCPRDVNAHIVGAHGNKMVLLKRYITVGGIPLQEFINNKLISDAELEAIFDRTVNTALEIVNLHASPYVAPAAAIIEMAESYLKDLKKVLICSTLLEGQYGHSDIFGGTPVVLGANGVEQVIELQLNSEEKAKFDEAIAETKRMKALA
Plasmodium falciparum protein kinase 6 (PK6, PF3D7_1337100), sequence (Q8IDW1 1-305): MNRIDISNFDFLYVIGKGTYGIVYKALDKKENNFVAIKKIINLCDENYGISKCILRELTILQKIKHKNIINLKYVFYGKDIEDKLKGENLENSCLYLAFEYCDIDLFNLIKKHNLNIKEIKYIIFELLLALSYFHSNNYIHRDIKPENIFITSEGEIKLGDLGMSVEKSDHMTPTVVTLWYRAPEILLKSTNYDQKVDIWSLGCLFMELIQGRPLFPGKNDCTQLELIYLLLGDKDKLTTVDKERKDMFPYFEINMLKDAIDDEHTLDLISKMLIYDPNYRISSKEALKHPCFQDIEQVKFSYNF
Protein kinase 7 (PK7), Plasmodium falciparum 3D7 (PF3D7_0213400), sequence (Q7YTF7 1-343): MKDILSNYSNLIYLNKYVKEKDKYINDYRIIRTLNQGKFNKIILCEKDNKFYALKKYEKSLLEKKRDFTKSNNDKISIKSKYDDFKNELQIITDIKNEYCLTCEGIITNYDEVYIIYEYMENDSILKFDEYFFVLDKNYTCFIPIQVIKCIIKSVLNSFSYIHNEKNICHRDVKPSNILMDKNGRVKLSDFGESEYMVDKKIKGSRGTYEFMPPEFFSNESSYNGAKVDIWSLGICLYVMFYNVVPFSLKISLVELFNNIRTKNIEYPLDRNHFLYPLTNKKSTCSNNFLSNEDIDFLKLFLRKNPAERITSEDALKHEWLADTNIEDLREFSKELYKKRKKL

As for `COC(=O)c1sccc1NC(=S)NC1CCC(CN2CCC(c3c[nH]c4ccccc34)CC2)CC1` (configuration not stated), the growth inhibition was 54% (active) and 49% (inactive) in test [1]; 97% (active) and 100% (active) in test [4]. For the same molecule, the inhibition in test [2] was 25% (inactive) and 34% (inactive); in test [3] it was 0% (inactive) and -1% (inactive). For the same molecule, the result in test [5], in test [6], in test [7] and in test [8] was inactive.
Regarding `O=C(/C=C/c1ccc(Cl)c(Cl)c1)Nc1cccc(CN2CCC(c3c[nH]c4ccccc34)CC2)c1`, the growth inhibition in test [1] was 91% (active); in test [4], 99% (active). In addition, the inhibition is 15% (inactive) in test [2] and 0% (inactive) in test [3]. The outcome in test [5], in test [6], in test [7] and in test [8] was inactive.
On to `CC(=O)N(Cc1cccc(-c2cccc(CNCCc3ccccc3)c2)c1)C1CCN(Cc2ccccc2)CC1`, for which the values for the growth inhibition in test [1] and in test [4] were 57% (active) and 100% (active), respectively. The inhibition is 22% (inactive) in test [2] and -3% (inactive) in test [3]. For the same molecule, the outcome in test [5], in test [6], in test [7] and in test [8] was inactive.
With `CCOC(C(=O)OCC1CCCN1C)(c1ccccc1)c1ccccc1` (configuration not stated), the growth inhibition in test [1] is 3% (inactive); in test [4] it was 97% (active). Besides, the inhibition was 13% (inactive) in test [2] and 6% (inactive) in test [3]. The outcome in test [5], in test [6], in test [7] and in test [8] was inactive.
Turning to `CNCCCN(C)C(=O)Oc1c(Br)c(C)nc(C)c1-c1ccc(Oc2ccc(OC(F)(F)F)cc2)cc1`, the growth inhibition in test [1] and in test [4] was 96% (active) in each case. The inhibition is 17% (inactive) in test [2] and 3% (inactive) in test [3]. Also, the result in test [5], in test [6], in test [7] and in test [8] was inactive.
For the molecule `Cc1c(C(=O)NC2CCC(CN3CCC(c4c[nH]c5ccccc45)CC3)CC2)cnn1-c1c(Cl)cc(Cl)cc1Cl` (configuration not stated), the results for the growth inhibition in test [1] and in test [4] were 97% (active) and 100% (active), respectively. Moreover, the results for the inhibition in test [2] and in test [3] were 53% (active) and 4% (inactive), respectively. Besides, the result in test [5], in test [6], in test [7] and in test [8] was inactive.
As to `CCCCCCC(C)(C)c1cc(O)c2c3c(c(=O)oc2c1)CCN(Cc1ccccc1)C3`, the results for the growth inhibition in test [1] and in test [4] were 99% (active) and 100% (active), respectively. Besides, the inhibition in test [2] was 3% (inactive); in test [3], 6% (inactive). The outcome in test [5], in test [6], in test [7] and in test [8] was inactive.
Regarding `O=C(/C=C/c1ccc(Cl)c(Cl)c1)NCCCCCN1[C@@H]2CC[C@H]1CC(c1c[nH]c3ccc(O)cc13)C2` (some centres not stated), the growth inhibition was -1% (inactive) and 20% (inactive) in test [1]; 100% (active) and 91% (active) in test [4]. Moreover, the inhibition in test [2] was 26% (inactive) and 9% (inactive); in test [3], 2% (inactive) and -6% (inactive). The result in test [5], in test [6], in test [7] and in test [8] was inactive.
As to `C/C=C1/CN2CC[C@H]1C[C@H]2[C@H](O)c1ccnc2ccc(O)cc12`, the growth inhibition is 11% (inactive) in test [1] and 99% (active) in test [4]. Further, the inhibition in test [2] is -2% (inactive); in test [3], -3% (inactive). Besides, the result in test [5], in test [6], in test [7] and in test [8] was inactive.
In the case of `COc1ccc(CCNCc2ccc3nc(N)c(C)cc3c2)cc1`, the growth inhibition in test [1] is 15% (inactive); in test [4], 100% (active). The inhibition is -1% (inactive) in test [2] and 3% (inactive) in test [3]. Moreover, the result in test [5], in test [6], in test [7] and in test [8] was inactive.
For the molecule `CC[C@H]1CN2CC[C@@H]1C[C@H]2[C@H](O)c1cc(-c2cccnc2)nc2ccc(OC)cc12`, the growth inhibition in test [1] and in test [4] was 99% (active) each time. Also, the inhibition in test [2] was 20% (inactive); in test [3], 3% (inactive). For the same molecule, the result in test [5], in test [6], in test [7] and in test [8] was inactive.
As to `CC[C@H]1CN2CC[C@H]1C[C@H]2[C@H](O)c1cc(-c2ccc3ccccc3c2)nc2ccc(OC)cc12`, the growth inhibition in test [1] and in test [4] was 99% (active) throughout. Besides, the inhibition in test [2] is 49% (inactive); in test [3], -3% (inactive). Besides, the result in test [5], in test [6], in test [7] and in test [8] was inactive.
Regarding `Oc1ccc(CN2CCN(CCOC(c3ccccc3)c3ccccc3)CC2)cc1Cl`, the growth inhibition in test [1] was 77% (active); in test [4], 98% (active). Moreover, the inhibition in test [2] was 7% (inactive); in test [3] it was 1% (inactive). Moreover, the outcome in test [5], in test [6], in test [7] and in test [8] was inactive.
In the case of `COc1ccc(NC(=S)NC(NC(=O)CF)C(Cl)(Cl)Cl)cc1[N+](=O)[O-]` (configuration not stated), the growth inhibition in test [1] is -4% (inactive); in test [4], 97% (active). Further, the figures for the inhibition in test [2] and in test [3] were 66% (active) and 0% (inactive), respectively. The result in test [5], in test [6], in test [7] and in test [8] was inactive.
As to `COc1ccc2nc(-c3ccc(F)cc3)cc([C@@H](O)[C@@H]3C[C@@H]4CCN3CC4C=NO)c2c1` (some centres not stated), the values for the growth inhibition in test [1] and in test [4] were 94% (active) and 100% (active), respectively. Besides, the inhibition in test [2] is 14% (inactive); in test [3], -2% (inactive). The result in test [5], in test [6], in test [7] and in test [8] was inactive.
With `CN1C(=O)OC[C@@H]1Cc1ccc2[nH]cc(C3=CCN(Cc4ccccc4)CC3)c2c1`, the growth inhibition in test [1] was 66% (active); in test [4], 86% (active). Also, the inhibition in test [2] is 4% (inactive); in test [3], -9% (inactive). The outcome in test [5], in test [6], in test [7] and in test [8] was inactive.
With `S=C(NCCc1ccc(Cl)cc1)N1CCC(CN2CCC(c3c[nH]c4ccccc34)CC2)CC1`, the growth inhibition in test [1] was 7% (inactive); in test [4], 90% (active). The results for the inhibition in test [2] and in test [3] were 31% (inactive) and 0% (inactive), respectively. For the same molecule, the result in test [5], in test [6], in test [7] and in test [8] was inactive.
`O=C(C=Cc1ccc(F)c(Br)c1)NC1CCC(CN2CCC(c3c[nH]c4ccccc34)CC2)CC1` (configuration not stated): the growth inhibition in test [1] was 67% (active) and 50% (active); in test [4], 103% (active) and 102% (active). Besides, the inhibition was 39% (inactive) and 28% (inactive) in test [2]; 2% (inactive) and 5% (inactive) in test [3]. The outcome in test [5], in test [6], in test [7] and in test [8] was inactive.
On to `O=C(/C=C/c1c(Cl)cccc1Cl)NC1CCC(CN2[C@@H]3CC[C@H]2CC(c2c[nH]c4ccccc24)C3)CC1` (some centres not stated), for which the growth inhibition was 18% (inactive) in test [1] and 95% (active) in test [4]. Moreover, the inhibition in test [2] was 40% (inactive); in test [3], -1% (inactive). The result in test [5], in test [6], in test [7] and in test [8] was inactive.
